Results: PubChem BioAssay (NCI)
The panel holds about 83,000 compounds, 20% with a hit somewhere; the sample as a whole holds those more often.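 Each cell line was grown in a 96-well plate and treated with one concentration of compound for 48 hours. Values below 10 were considered active.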 Unmarked numbers belong to inactive results. Calls of active or inactive are those of the source.

Columns and labels:
Test in all cases: NCI-60 one-dose screen, 48 h (100 = growth as untreated, 0 = no growth, -100 = all killed)
Conditions in all cases: 10 µM
SK-MEL-2 melanoma = test system: SK-MEL-2 melanoma
EKVX NSCLC = test system: EKVX NSCLC
SN12C renal = test system: SN12C renal
UO-31 renal = test system: UO-31 renal
TK-10 renal = test system: TK-10 renal
ACHN renal = test system: ACHN renal
CAKI-1 renal = test system: CAKI-1 renal
A498 renal = test system: A498 renal
MOLT-4 leukemia = test system: MOLT-4 leukemia
CCRF-CEM leukemia = test system: CCRF-CEM leukemia

SMILES | growth (SK-MEL-2 melanoma) | growth (EKVX NSCLC) | growth (SN12C renal) | growth (UO-31 renal) | growth (TK-10 renal) | growth (ACHN renal) | growth (CAKI-1 renal) | growth (A498 renal) | growth (MOLT-4 leukemia) | growth (CCRF-CEM leukemia)
CC(C)(C)OC(=O)N1CCc2c(sc3ncnc(N/N=C/c4ccc(Br)cc4)c23)C1 | 68.4% | 52% | 75.2% | 44.7% | 78.2% | 53.1% | 41% | 31.2% | 33.9% | –
COc1ccc(-c2csc(NC(=O)c3ccc(Cc4n[nH]c(=O)c5cccnc45)cc3)n2)cc1 | 110% | 66.6% | 89.1% | 51.9% | 115% | 88.2% | 84.5% | 95.8% | 97.2% | –
COc1ccc(/C=C/C(=O)C(=O)/C=C/c2ccc(OC)c(OC)c2)cc1OC | 96.6% | 62.6% | 2.82% (active) | 0.571% (active) | 68.6% | -0.679% (active) | 84.3% | 72.9% | 23.4% | –
O=C(CN1CCN(C(=O)c2ccccc2)CC1)Nc1ccccc1SCc1ccccc1 | 66.8% | 72.3% | 77.9% | 52.2% | 82.2% | 80.8% | 71.8% | 86.6% | 74.1% | –
COc1ccc(-c2cc(-c3ccc(Cl)cc3)nc(SCCCC(=O)NO)n2)cc1OC | 13.3% | -13.8% (active) | 6.47% (active) | -53.2% (active) | 17.8% | -19.7% (active) | -5.05% (active) | -40.1% (active) | 9.38% (active) | –
CN(C)c1ccc(/C=N/NC(=O)c2cccc3ccccc23)c(Cl)c1 | 28% | 45.2% | 42.9% | 57.5% | 63.8% | 51.2% | 48.5% | -3.25% (active) | 15.5% | 10.1%
O=C(O)c1cn(C2CC2)c2cc(N3CCN(C(=O)c4cc(-c5ccc(Cl)cc5)nc5ccccc45)CC3)c(F)cc2c1=O | 101% | 85.5% | 90.9% | 35.8% | 113% | 87.3% | 60.2% | 74.2% | 82.1% | –
O=C(CCn1cnc2c(cc(-c3ccccc3)n2-c2ccccc2)c1=O)Nc1ccc(F)cc1 | 84.5% | 80.8% | 73.6% | 75% | 92.8% | 55.7% | 97.1% | 63.8% | 85.5% | –
N#Cc1c(N)nc(-c2cc(F)cc(C(F)(F)F)c2)nc1-c1ccccc1F | 90.4% | 38.6% | 24.9% | 33.3% | 38.1% | 2.03% (active) | 78.1% | 5.56% (active) | 50.1% | –
CC[C@@H](C(=O)[C@@H](C)[C@@H](O)[C@H](C)[C@@H]1O[C@@H]([C@@H](CC)C(=O)O)CC[C@@H]1C)C1O[C@]2(C=CC(=O)[C@]3(CC[C@@](C)([C@H]4CC[C@](O)(CC)[C@H](C)O4)O3)O2)[C@H](C)C[C@@H]1C (stereo partly drawn) | 40.7% | 38% | 27.6% | 24.3% | 57.7% | 31.6% | 27% | -11.4% (active) | 40.6% | –
O=C(O)c1ccc(-n2cc(CNc3ccc(Cl)cc3)c(-c3ccccc3)n2)cc1 | 78.5% | 78.1% | 94.9% | 82.4% | 91.7% | 79.5% | 88.8% | 91.4% | 82.4% | –
CCn1c(SCCc2ccccc2)nnc1-c1nn(-c2ccc(Cl)cc2Cl)c(-c2ccc(Cl)cc2)c1C | 53.8% | 52.6% | 70.3% | 53.5% | 75.3% | 61% | 64.4% | 96.6% | 41.6% | –
COc1ccc(-c2cc(-c3ccc(Cl)cc3)nc(SCCCCCCC(=O)NO)n2)cc1OC | 89.3% | 51.6% | 70.6% | 20.1% | 61.1% | 38.1% | 30.3% | 67.9% | 16.2% | –
CC(C)(C)OC(=O)N1CCc2c(sc3ncnc(N/N=C/c4ccccc4Br)c23)C1 | 91.7% | 52.2% | 78.7% | 32.7% | 79.6% | 42.4% | 54.4% | 84.7% | 21.2% | –
O=C(CCl)Oc1ccc(OC(=O)CCl)cc1 | 96.1% | 90.4% | 87.2% | 64.1% | 113% | 75.2% | 93.7% | 97.4% | 84.2% | 13.3%
C#CCOc1c(OC)cc(C(=O)/C(C)=C/c2cccc(N=[N+]=[N-])c2)cc1OC | 27.5% | 46% | 41.8% | 50.9% | 60.8% | 32.4% | 42.9% | 23.4% | 21.8% | –
Nc1ccn(Cc2nnc(CCC(=O)c3nc4ccccc4[nH]3)o2)c(=O)n1 | 100% | 84.1% | 87.1% | 44.2% | 100% | 87% | 82.8% | 61.7% | 8.54% (active) | –
COc1cc(-c2nc3ccccc3o2)cc(CN2CCCCC2)c1O | 89.3% | 66.5% | 62.1% | 43.9% | 129% | 64.8% | 85.2% | 55.2% | 48.8% | –
CCCN(CCC)C(=O)[C@H](CC)[C@@H]1CC[C@@H](C)[C@@H]([C@H](C)[C@@H](O)[C@@H](C)C(=O)[C@H](CC)C2O[C@]3(C=C[C@@H](O)[C@]4(CC[C@@](C)([C@H]5CC[C@](O)(CC)[C@H](C)O5)O4)O3)[C@H](C)C[C@@H]2C)O1 (stereo partly drawn) | 0.709% (active) | -13.6% (active) | 3.43% (active) | -16.8% (active) | 20.7% | -2.43% (active) | -8.15% (active) | -20.3% (active) | 15.3% | –
COc1cc2ncnc(NC3CCC(O)CC3)c2cc1OC (stereo not drawn) | 97.1% | 80.8% | 106% | 76.2% | 90% | 94.9% | 88.5% | 93.7% | 62.8% | –
COC(=O)c1cc2oc(/C=C3/SC(=S)N(N)C3=O)cc2n1Cc1ccccc1 | -14% (active) | 55.8% | 63.5% | -22.1% (active) | -4.58% (active) | 48.5% | 60.2% | -76.4% (active) | 4.64% (active) | 6.84% (active)
CC[C@@H](C(=O)[C@@H](C)[C@@H](O)[C@H](C)[C@@H]1O[C@@H]([C@@H](CC)C(=O)N(CC)CC)CC[C@@H]1C)C1O[C@]2(C=CC(=O)[C@]3(CC[C@@](C)([C@H]4CC[C@](O)(CC)[C@H](C)O4)O3)O2)[C@H](C)C[C@@H]1C (stereo partly drawn) | 11.4% | 19.6% | 16.8% | 0.811% (active) | 29.1% | 6.1% (active) | 7.58% (active) | 36.6% | 22.7% | –
CCCc1cn(CC(=O)Nc2nc3ccccc3s2)nn1 | 105% | 101% | 98.5% | 65.9% | 103% | 101% | 87.6% | 129% | 110% | –
Cc1c[nH]c(=O)n(Cc2nnc(CCC(=O)c3nc4ccccc4[nH]3)o2)c1=O | 25.2% | 54.9% | 30.2% | 44.2% | 64.1% | 61.1% | 63.5% | 11.5% | 9.42% (active) | –
COc1cc(C(=O)N2CCN(c3cc4c(cc3F)c(=O)c(C(=O)NO)cn4C3CC3)CC2)cc(OC)c1OC | 90.2% | 89.5% | 108% | 92.1% | 87.4% | 101% | 94.4% | 91.4% | 103% | –
